The source of these data is PubChem BioAssay.

Assay [1] can be described thus: resazurin metabolic signal in HepG2 cells – cell-based, resazurin fluorescence, 24 h, PK04 Diversity Set, profiling panel (AID 1172). Also: test concentration not given here. The following applies: HepG2 viability, higher = more signal. (In general: Resazurin is reduced to fluorescent resorufin, in cell work by metabolically active cells.)
Assay [2] is described as follows: budding yeast growth changes without added modifier – OD600, strain BY4716, 24 h, basal condition, primary screen (AID 1173). The note with it: S. cerevisiae BY4716 growth, OD600, 24 h; higher = more signal, called active from +8 up or from −8 down.
Assay [3] can be described thus: viability profiling in MM1S myeloma cells – cell-based, resazurin fluorescence, basal, 24 h, PK04 Diversity Set, profiling panel (AID 1174).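 Also: MM1S multiple myeloma cell line; test concentration not given here.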 The following applies: higher = more signal, called active from +8 up or from −8 down.
The target in assay [4] is Dihydroorotate dehydrogenase (quinone), mitochondrial (Plasmodium falciparum (isolate 3D7)) (UniProt Q08210). Nature of the assay: inhibition of P. falciparum DHODH – biochemical, C-terminal His tag, absorbance 600 nm, primary screen (AID 1175).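 Also: recombinant parasite enzyme with a five histidine tag at its C terminus; test concentration not given here.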 The note with it: PfDHODH enzyme, DCIP absorbance 600 nm; higher = more signal, called active from +8 up or from −8 down.
Chain of Dihydroorotate dehydrogenase (quinone), mitochondrial (Plasmodium falciparum (isolate 3D7)) (Q08210 whole entry, looked up): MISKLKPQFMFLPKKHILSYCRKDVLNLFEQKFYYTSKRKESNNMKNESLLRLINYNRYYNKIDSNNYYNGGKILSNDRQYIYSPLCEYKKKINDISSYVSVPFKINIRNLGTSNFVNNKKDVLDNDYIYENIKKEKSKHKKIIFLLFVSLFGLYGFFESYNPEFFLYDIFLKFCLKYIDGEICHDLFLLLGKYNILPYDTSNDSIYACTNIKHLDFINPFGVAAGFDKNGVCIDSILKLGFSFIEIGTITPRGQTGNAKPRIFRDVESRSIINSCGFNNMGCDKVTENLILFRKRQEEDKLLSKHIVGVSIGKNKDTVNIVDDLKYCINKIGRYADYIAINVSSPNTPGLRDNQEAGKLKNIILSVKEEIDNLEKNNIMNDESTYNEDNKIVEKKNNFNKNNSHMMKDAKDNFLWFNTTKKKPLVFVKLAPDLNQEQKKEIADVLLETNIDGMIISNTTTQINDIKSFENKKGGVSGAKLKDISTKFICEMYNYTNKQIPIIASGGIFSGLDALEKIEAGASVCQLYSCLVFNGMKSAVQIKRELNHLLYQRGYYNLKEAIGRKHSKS
The nature of assay [5]: inhibition of PAO1 biofilm formation – strain PAO1, LB-PBS medium, absorbance 600 nm, primary screen (AID 1176). Also: test concentration not given here. The following applies: P. aeruginosa PAO1 growth/biofilm, A600, 12 h; higher = more signal.
The nature of assay [6]: growth modulation of vineyard yeast isolate – strain RM11-1a, OD600, basal, 24 h, primary screen (AID 1177).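 Also: cultures grown under basal conditions with no added stressor; test concentration not given here.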 The note with it: S. cerevisiae RM11-1a growth, OD600, 24 h; higher = more signal, called active from +8 up or from −8 down.
The nature of assay [7]: growth of efflux-deficient E. coli DRC39 – strain DRC39, OD650, 24 h, E. coli filamentation inducers, primary screen (AID 1178).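 Also: growth measured as culture turbidity by optical density at 650 nm; test concentration not given here.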 The following applies: E. coli DRC39 acrAB, higher = more signal, called active from +8 up or from −8 down.
Assay [8] in a line: growth of efflux-deficient E. coli DRC39 – strain DRC39, OD650, 48 h, E. coli filamentation inducers, primary screen (AID 1179).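 Also: screen aims at cell division blockers that make cells filament.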 The note with it: E. coli DRC39 delta-acrAB growth, higher = more signal, called active from +8 up or from −8 down.
Assay [9] can be described thus: viability profiling in RPMI8226 myeloma cells – cell-based, resazurin fluorescence, basal, 24 h, PK04 Diversity Set, profiling panel (AID 1180).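 Also: RPMI8826 multiple myeloma cell line at 5000 cells per well; test concentration not given here.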 The following applies: higher = more signal.
The target of assay [10] is E3 ubiquitin-protein ligase XIAP (Homo sapiens) (UniProt P98170). As to the kind of experiment: small molecules binding XIAP protein – biophysical, small-molecule microarray, fluorescence 635 nm, primary screen (AID 1181).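 Also: score merges 667 nm emission and signal to noise over triplicate slides.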 The following applies: higher = more signal.
Chain of E3 ubiquitin-protein ligase XIAP (Homo sapiens) (P98170 whole entry, looked up): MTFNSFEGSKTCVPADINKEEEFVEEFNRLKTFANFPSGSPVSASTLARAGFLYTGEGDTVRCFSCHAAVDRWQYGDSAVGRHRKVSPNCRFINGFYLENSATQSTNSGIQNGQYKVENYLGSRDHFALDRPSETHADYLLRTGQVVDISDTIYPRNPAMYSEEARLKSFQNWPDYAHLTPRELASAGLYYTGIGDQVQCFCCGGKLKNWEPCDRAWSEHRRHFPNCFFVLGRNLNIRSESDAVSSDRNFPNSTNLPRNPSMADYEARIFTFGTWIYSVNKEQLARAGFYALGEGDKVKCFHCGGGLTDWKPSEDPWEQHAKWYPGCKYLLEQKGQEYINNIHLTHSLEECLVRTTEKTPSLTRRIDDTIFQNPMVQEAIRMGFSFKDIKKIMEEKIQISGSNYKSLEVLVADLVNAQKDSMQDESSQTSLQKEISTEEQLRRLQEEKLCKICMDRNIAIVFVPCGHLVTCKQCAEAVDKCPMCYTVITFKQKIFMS

SMILES strings stand for the structures. Calls of active or inactive are those of the source. Unless noted, no rule for the calls is given here.

On to `C=C(COC)/C(=C/C[C@H](OC(=O)c1ccncc1)c1cccc(OCCO)c1)c1cnc2ccccc2c1`, for which the z-score in [1] is 0.123; in [2] it was 0.14 (inactive); in assay [3], -1.24 (inactive); in assay [5], 1.14 (inactive); in assay [6], -0.148 (inactive); in assay [7] it was -0.259 (inactive). For the same compound, the z-score is -0.199 (inactive) in assay [8] and -0.697 in [9]. Further, the composite z-score in assay [4] was -5.24 (inactive); in assay [10], -0.0156.

Take `COc1ccc(C#Cc2ccc3c(c2)[C@]2(C(=O)N3)[C@H](C(=O)Nc3nc4ccccc4s3)[C@H]3C(=O)O[C@H](c4ccccc4)[C@H](c4ccccc4)N3[C@@H]2c2ccc(OCCO)cc2)cc1`: the z-score was 0.839 in assay [1]; 2.43 (inactive) in assay [2]; -0.625 (inactive) in assay [3]; 2.93 (inactive) in assay [5]; 2.53 (inactive) in [6]; 0.544 (inactive) in assay [7]. For the same compound, the z-score in assay [8] was 0.196 (inactive); in assay [9], -0.639. For the same compound, the composite z-score was -22.3 (active) in assay [4] and 0.0849 in assay [10].

As for `CC(C)CNC(=O)[C@@H]1c2ccccc2C(=O)N(Cc2ccccc2)[C@H]1c1ccc(CO)cc1`, the z-score was 0.768 in assay [1]; -0.21 (inactive) in assay [2]; -0.628 (inactive) in [3]; 0.388 (inactive) in assay [5]; -0.232 (inactive) in assay [6]; 0.278 (inactive) in assay [7]. Also, the z-score is 0.0254 (inactive) in assay [8] and 0.19 in [9]. Besides, the values for the composite z-score in assay [4] and in [10] were 0.13 (inactive) and 0.0785, respectively.

With `[N-]=[N+]=NCc1ccccc1[C@@H]1OC(c2ccc(OCCCO)cc2)=N[C@]1(Cc1ccccc1)C(=O)NCc1ccccc1`, the z-score was 0.771 in assay [1]; 0.467 (inactive) in [2]; -0.0664 (inactive) in [3]; -0.223 (inactive) in assay [5]; 1.7 (inactive) in assay [6]; -0.0548 (inactive) in assay [7]. Besides, the z-score in assay [8] is 0.065 (inactive); in assay [9] it was -0.484. Moreover, the composite z-score is 0.101 (inactive) in assay [4] and 0.1 in [10].

Consider `C#CCN=C(N)N`, for which the z-score is -0.0276 in assay [1]; -0.639 (inactive) in assay [2]; 0.111 (inactive) in assay [3]; 0.845 (inactive) in assay [5]; -0.491 (inactive) in assay [6]; -0.383 (inactive) in assay [7]. The z-score in assay [8] was -0.079 (inactive); in assay [9], 0.0428. In addition, the composite z-score in assay [4] was -0.377 (inactive); in [10], 0.155.

For the compound `[N-]=[N+]=NCc1ccccc1C[C@@]1(C(=O)O)N=C(c2ccc(OCCCO)cc2)O[C@@H]1c1ccccc1CN=[N+]=[N-]`, the z-score in assay [1] is 1.86; in [2], -4 (inactive); in assay [3], 0.781 (inactive); in assay [5], -0.608 (inactive); in assay [6] it was -0.916 (inactive); in [7], 0.274 (inactive). The z-score in [8] is 0.697 (inactive); in assay [9], 1.03. The values for the composite z-score in assay [4] and in assay [10] were -1.62 (inactive) and 0.209, respectively.

In the case of `COCCOC(=O)N1C(=O)[C@@]2(c3ccccc31)[C@H](C(=O)N1CCCCCCC1)[C@H]1C(=O)O[C@H](c3ccccc3)[C@H](c3ccccc3)N1[C@@H]2c1ccc(O)cc1`, the z-score was 0.226 in assay [1]; -0.975 (inactive) in assay [2]; -1.51 (inactive) in assay [3]; 1.32 (inactive) in assay [5]; -0.145 (inactive) in assay [6]; -0.0831 (inactive) in [7]. The results for the z-score in [8] and in assay [9] were -0.303 (inactive) and -1.03, respectively. For the same compound, the figures for the composite z-score in [4] and in assay [10] were -0.862 (inactive) and 0.782, respectively.

Consider `C=C(CC1([C@@H](NP(=O)(c2ccccc2)c2ccccc2)[C@H]2C[C@@H]2CCN(C(=O)OCC)S(=O)(=O)c2ccc(C)cc2)CC1)c1ccccc1`, for which the z-score in assay [1] is 0.716; in assay [2], 1.97 (inactive); in [3], -1.59 (inactive); in [5], 0.687 (inactive); in [6], 1.52 (inactive); in assay [7], 0.104 (inactive). Besides, the figures for the z-score in [8] and in assay [9] were -0.194 (inactive) and -1.05, respectively. The composite z-score was 0.0407 (inactive) in assay [4] and 0.303 in assay [10].

Turning to `CC1(C)OC[C@@]23C=C(Br)[C@@H](C[C@H]12)[C@@]1(CO1)C3=O`, the z-score is -0.0972 in [1]; -1.2 (inactive) in assay [2]; 0.0059 (inactive) in [3]; -0.0582 (inactive) in assay [5]; 0.617 (inactive) in assay [6]; -0.509 (inactive) in assay [7]. In addition, the z-score was -0.457 (inactive) in assay [8] and 0.325 in assay [9]. The composite z-score in [4] was 0.253 (inactive); in assay [10], -0.02.

On to `COCCOC(=O)N1C(=O)[C@@]2(c3cc(C#CC4(O)CCCCCC4)ccc31)[C@H](C(=O)NC[C@H](O)c1ccccc1)[C@H]1C(=O)O[C@H](c3ccccc3)[C@H](c3ccccc3)N1[C@@H]2c1ccc(O)cc1`, for which the z-score in assay [1] is 0.982; in assay [2], -0.598 (inactive); in assay [3], 0.483 (inactive); in assay [5], -0.108 (inactive); in assay [6] it was 0.759 (inactive); in assay [7] it was 0.0468 (inactive). Also, the figures for the z-score in assay [8] and in assay [9] were 0.321 (inactive) and -0.0629, respectively. Moreover, the figures for the composite z-score in assay [4] and in assay [10] were -0.122 (inactive) and -0.131, respectively.

As to `COCCOC(=O)N1C(=O)[C@@]2(c3cc(C#CCCO)ccc31)[C@H](c1ccccc1OCCO)N1[C@H](c3ccccc3)[C@H](c3ccccc3)OC(=O)[C@H]1[C@@H]2C(=O)N1CCc2cc(OC)c(OC)cc2C1`, the z-score was -0.321 in assay [1]; 1.39 (inactive) in assay [2]; 0.248 (inactive) in [3]; 1.26 (inactive) in [5]; 2 (inactive) in assay [6]; 0.0965 (inactive) in [7]. The z-score in assay [8] is 0.963 (inactive); in [9] it was 1.19. Also, the composite z-score in [4] is 0.725 (inactive); in assay [10] it was 0.132.

Take `COc1ccc(NN2C(C(O)c3ccc(OC)cc3)C=CC3C(=O)N(C4CCCCC4)C(=O)C32)cc1` (stereo not given): the z-score was 1.52 in [1]; -0.365 (inactive) in assay [2]; 0.363 (inactive) in [3]; 1.05 (inactive) in [5]; 0.107 (inactive) in [6]; -0.447 (inactive) in assay [7]. Further, the z-score is 0.703 (inactive) in [8] and 0.346 in assay [9]. Moreover, the composite z-score was -0.809 (inactive) in [4] and 0.229 in [10].

As to `O=C(NCCO)C1=C[C@H](Oc2ccccc2I)[C@@H](O)[C@H](NCc2ccc(F)cc2)C1`, the z-score is -1.47 in assay [1]; -2.04 (inactive) in assay [2]; -0.206 (inactive) in assay [3]; 0.367 (inactive) in assay [5]; 0.423 (inactive) in [6]; -0.802 (inactive) in assay [7]. The z-score in assay [8] is -1.44 (inactive); in [9] it was -0.264. Moreover, the composite z-score in assay [4] was -0.287 (inactive); in assay [10] it was 0.181.
